From the supplement of paper PMC3334620
Over roughly 33,000 sequences, “E-score (-0.5 to 0.5)” has its median near -0.035; the highest 2% begin near 0.35. Only a selection was taken, and the highest values are over-represented in it overall.

biological target: T1, Pdr3 (UniProt P33200); test: PBM E-score (8-mer binding enrichment) (E-score (-0.5 to 0.5)); higher = stronger / more preferred TF binding; details: protein concentration: 200 nM; construct: GST-full length
T1 sequence: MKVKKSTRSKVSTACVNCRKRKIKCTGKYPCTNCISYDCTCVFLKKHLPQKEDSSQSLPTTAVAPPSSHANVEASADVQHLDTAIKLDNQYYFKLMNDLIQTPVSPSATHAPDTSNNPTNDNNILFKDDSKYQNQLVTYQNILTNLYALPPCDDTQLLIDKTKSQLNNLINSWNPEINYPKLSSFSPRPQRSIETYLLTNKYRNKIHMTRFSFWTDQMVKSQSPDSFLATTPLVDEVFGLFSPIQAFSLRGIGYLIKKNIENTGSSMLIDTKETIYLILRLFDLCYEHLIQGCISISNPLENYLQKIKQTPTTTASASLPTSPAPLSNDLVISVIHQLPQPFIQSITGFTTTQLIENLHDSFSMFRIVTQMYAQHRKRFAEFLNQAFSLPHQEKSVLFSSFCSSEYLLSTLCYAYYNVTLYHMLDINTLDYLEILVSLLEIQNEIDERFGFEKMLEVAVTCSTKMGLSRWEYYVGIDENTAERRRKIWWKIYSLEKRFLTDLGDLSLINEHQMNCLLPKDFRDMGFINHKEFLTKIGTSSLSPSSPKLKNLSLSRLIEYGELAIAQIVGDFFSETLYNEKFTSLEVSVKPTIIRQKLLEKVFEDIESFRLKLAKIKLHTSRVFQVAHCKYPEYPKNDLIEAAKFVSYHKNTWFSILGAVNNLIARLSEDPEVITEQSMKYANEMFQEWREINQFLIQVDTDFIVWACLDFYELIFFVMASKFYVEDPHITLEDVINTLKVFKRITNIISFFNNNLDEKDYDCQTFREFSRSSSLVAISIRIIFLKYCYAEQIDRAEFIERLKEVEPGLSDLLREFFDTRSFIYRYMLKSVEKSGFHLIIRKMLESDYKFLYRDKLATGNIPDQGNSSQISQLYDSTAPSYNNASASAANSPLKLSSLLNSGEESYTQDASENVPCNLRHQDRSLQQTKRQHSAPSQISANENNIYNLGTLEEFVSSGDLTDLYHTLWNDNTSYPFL
Description: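 Universal 'all 10-mer' protein binding microarrays (Agilent AMADID 015681) probed with GST-tagged S. cerevisiae TFs (full-length or DBD) made by in vitro transcription/translation (PURExpress), about 100-200 nM. Bound TF was detected with fluorescent anti-GST. Each ungapped 8-mer (which stands for itself and its reverse complement) is scored by the PBM enrichment score (E-score), a modified Wilcoxon-Mann-Whitney statistic from -0.5 to +0.5, computed with the Universal PBM Analysis Suite. Scale: above 0.35 generally sequence-specific binding.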

Sequence | PBM E-score
AACCCGGC | 0.289
ACTTCCCC | -0.132
ATCTGGCA | -0.111
CGGCGCCA | 0.171
ACAAAGTA | -0.0427
ACGTTCCG | 0.445
GAACGGAA | 0.469
AGCTGGAG | -0.163
GAACCCTA | -0.0298
ACCAGAAA | -0.105
CTCATTCC | 0.356
ACGACACC | 0.0551
ATAACGCG | 0.168
ACGATCAG | -0.108
ATGTGGTA | -0.0392
CGCCGAGA | 0.228
GAAGGGCC | 0.00364
AGGGCGGG | 0.25
TAAGCCCA | -0.113
CGCTTCCG | 0.419
CGCTCCAA | -0.0785
ATCGGAAT | 0.43

Sequence | PBM E-score
GTAGTGAC | 0.0971
CGGGGACC | 0.291
CGGCCTAC | 0.158
AACGCGGG | 0.332
GCCGGAAC | 0.476
AGTTTCCG | 0.452
AAGCGGAA | 0.387
TCGGCCAA | 0.12
CACAGTAC | -0.0825
GGCCGAAA | 0.199
AGCGCCCT | 0.0102
ACGTTCCT | 0.0124
ATATAAGG | 0.167
ACATCCCC | 0.245
ATTCCCGA | 0.212
ACTCCGCT | 0.14
GTTCGGGA | 0.233
GCACCGTA | 0.067
AAACCAGG | -0.0534
ATCGCGGG | 0.186
TGACGCAA | -0.165
AGTTGACG | -0.0734

Sequence | PBM E-score
ACGGGACC | 0.241
AATTTTAG | -0.194
CCGAGCAC | 0.122
AGAGGATG | 0.0386
CTCCGGAA | 0.441
CAGCTCTA | -0.128
CCGTGTCC | 0.356
CCGGTTCA | 0.104
ACATCGCG | 0.0219
CAGGAACA | -0.0115
GTAAAAAC | -0.132
CCGACGAA | 0.193
CCGGGAGC | 0.306
AGCGGCGA | 0.197
GGCTAAAC | -0.135
CGCGCGGA | 0.383
GTGGATAA | 0.0146
CCCCGGGC | 0.33
CGGAAACA | 0.451
CAGGGCTA | -0.258
GTCTACCA | -0.252
CCATTCCA | 0.0798

Sequence | PBM E-score
CCCCGACA | 0.0765
CGGGAACG | 0.285
CACTAAGG | -0.0887
ATCTCTTA | -0.0707
CCTCGGCA | 0.238
GGGAATAA | 0.199
ATAACGGA | 0.386
CAACGGAC | 0.261
ATCGGAAA | 0.407
GCGCCGCA | 0.151
ACTGGGCG | -0.018
GTCAGATA | -0.0744
TGGCGTAA | -0.263
CCGGCGCC | 0.37
AGGGATCC | 0.196
GAATCGGA | 0.36
AGTGTTCG | -0.0373
CGGGCGTC | 0.193
CGCCCGGC | 0.293
CGGGATTA | 0.404
CAGCCGAA | 0.0741
GAAAGCCC | 0.201
